# Screening data from PubChem BioAssay.
# PME-1 inh – PME-1 inhibitors via competitive probe labeling, primary screen, biochemical, fluorescence polarization, FP-Rh probe, HTS; Protein phosphatase methylesterase 1 (Homo sapiens), Q9Y570; recombinant PME-1; inhibition, % at 5.9 µM; actives 0.53% (n = 320,000);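 active = inhibition above the campaign mean of all compounds plus 3 SD, cut at about 26% in these data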;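 note: competitive labeling of PME-1 active site by serine hydrolase directed probe; 0% = PME-1 with DMSO and 100% = wells lacking PME-1 enzyme; inhibitors block probe labeling so polarization falls and inhibition rises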
# Target sequence (Q9Y570 whole entry, looked up): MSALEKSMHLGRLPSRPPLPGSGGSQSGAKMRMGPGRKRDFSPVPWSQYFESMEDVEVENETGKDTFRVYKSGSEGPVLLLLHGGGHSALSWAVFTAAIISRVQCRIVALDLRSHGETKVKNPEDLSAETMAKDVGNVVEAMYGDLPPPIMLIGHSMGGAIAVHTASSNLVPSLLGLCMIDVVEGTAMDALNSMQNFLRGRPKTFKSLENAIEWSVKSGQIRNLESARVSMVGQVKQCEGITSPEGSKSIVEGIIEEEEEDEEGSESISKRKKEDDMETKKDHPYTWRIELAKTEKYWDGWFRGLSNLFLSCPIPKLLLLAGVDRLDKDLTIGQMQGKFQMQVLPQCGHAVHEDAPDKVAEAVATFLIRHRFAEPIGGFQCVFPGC
# PREPL inh – PREPL enzyme inhibitors, primary screen, biochemical, fluorescence polarization; actives 0.68% (n = 320,000); Prolyl endopeptidase-like (Homo sapiens), Q4J6C6; recombinant PREPL, fluorescence polarization activity-based probe; inhibition, % at 5.96 µM;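 note: 0% = enzyme with DMSO and 100% = wells lacking enzyme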
# LYPLA2 counter – LYPLA2 inhibitors, primary screen, counter-screen for PME1 inhibitor project, biochemical, fluorescence polarization, FP-Rh probe ABPP | actives 0.38% (n = 320,000) | Acyl-protein thioesterase 2 (Homo sapiens), O95372 | inhibition, % at 5.9 µM | recombinant LYPLA2;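 active = inhibition above the screen-wide mean plus 3 SD, limit set per campaign, cut at about 26% in these data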;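 note: 0% = LYPLA2 with DMSO and 100% = wells lacking LYPLA2 enzyme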
# LYPLA1 inh – LYPLA1 inhibitors, primary screen, counter-screen for PME1 inhibitor project, biochemical, fluorescence polarization, FP-Rh probe ABPP. Acyl-protein thioesterase 1 (Homo sapiens), O75608. recombinant LYPLA1. inhibition, % at 5.9 µM. actives 0.16% (n = 320,000). AID 2174, 2009;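 active = inhibition above the mean of all tested compounds plus 3 SD, set per campaign, cut at about 14% in these data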;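 note: inhibitors block serine hydrolase probe labeling of LYPLA1 so polarization falls; 0% = enzyme with DMSO and 100% = wells lacking LYPLA1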
# Target sequence (O75608 whole entry, looked up): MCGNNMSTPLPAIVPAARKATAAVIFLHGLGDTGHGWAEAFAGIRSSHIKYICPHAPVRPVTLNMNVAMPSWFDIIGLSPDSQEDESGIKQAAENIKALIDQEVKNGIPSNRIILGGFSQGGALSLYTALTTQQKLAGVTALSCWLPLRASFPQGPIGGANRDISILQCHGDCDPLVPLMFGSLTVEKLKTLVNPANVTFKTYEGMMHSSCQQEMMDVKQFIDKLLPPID
# Fam108B inh – mouse Fam108B serine hydrolase inhibitors, primary screen, counter-screen for RBBP9 inhibitor project, biochemical, fluorescence polarization; recombinant Fam108B, FP-Rh probe fluorescence polarization; inhibition, % at 9.51 µM; actives 0.33% (n = 300,000); AID 1947, 2009;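 active = inhibition above the screen mean inhibition plus 3 SD, computed separately per campaign, cut at about 18% in these data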;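 note: inhibitors lower polarization as less probe binds the enzyme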
# LYPLA2 conf – LYPLA2 inhibitors, retest, confirmation, counter-screen for PME1 inhibitor project, biochemical, fluorescence polarization, FP-Rh probe ABPP | inhibition, % at 5.9 µM | AID 2232, 2010 | actives 72% (n = 1,100) | shares compounds with LYPLA2 counter | recombinant LYPLA2;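 active = mean inhibition across replicates above the hit cutoff set in the primary screen, cut at about 26% in these data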;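 note: blocked labeling of the enzyme by serine hydrolase FP-Rh probe lowers polarization; 0% = enzyme with DMSO and 100% = wells lacking LYPLA2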
# LYPLA2 ABPP – LYPLA2 inhibitors in proteome, late-stage follow-up, gel-based competitive ABPP, fluorescence, assay provider | AID 652029, 2013 | actives 30% (n = 150) | rhLYPLA2 in mouse brain proteome, gel ABPP FP-Rh | inhibition, % at 20 µM | shares compounds with LYPLA2 counter;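 active = inhibition of LYPLA2 enzyme probe labeling above about 50%, limit read from the data; inactive = inhibition below that limit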;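 note: loss of FP-Rh probe labeling of the LYPLA2 gel band measured as band density; 0% = DMSO only control band and 100% = blank gel background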
# PREPL confirm – human PREPL enzyme inhibitors, confirmation, biochemical, fluorescence polarization. shares compounds with PREPL inh. inhibition, % at 5.96 µM. recombinant PREPL, fluorescence polarization activity probe. actives 67% (n = 2,000);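 note: 0% = protein with DMSO and 100% = wells lacking protein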
# * marks the source's active call; other numbers are inactive results; . = no result shown. Rows were chosen to be rich in hits. Some 1.3% of all compounds tested hit in one or more screens of this group. Cut-off read from the data, not from the text of the source, unless noted: active = inhibition above about 43%; inactive = the rest.
SMILES,PME-1 inh,PREPL inh,LYPLA2 counter,LYPLA1 inh,Fam108B inh,LYPLA2 conf,PREPL confirm,others
COc1ccc(N2CCN(c3ccnc4cc(Cl)ccc34)CC2)cc1,9,36,26*,5,2,19,.,
Cc1ccc(C(=O)N2CCN(Cc3nc4sc5c(c4c(=O)[nH]3)CCCC5)CC2)cc1,1,8,4,3,1,.,.,
COC(=O)c1ccccc1-c1ccc(/C=N/NC(=O)c2cc3ccccc3o2)o1,-10,15,-14,-18,-3,.,.,
O=C(Cn1nnc2ccccc21)NNC(=S)NC1CCCCC1,0,-5,5,2,-1,.,.,
O=C(c1ccc(Br)s1)N1CCN(C/C=C/c2ccccc2)CC1,2,13,36*,10,1,34*,.,
CCNC(=O)/C(C#N)=C/c1c(N2CCN(c3ccc(OC)cc3)CC2)nc2c(C)cccn2c1=O,7,55*,-5,-5,7,.,49*,
CNC[C@@H]1Oc2ccc(NC(=O)Nc3ccccc3)cc2C(=O)N([C@@H](C)CO)C[C@H]1C,.,4,.,.,.,.,.,
Cc1ccc(OCC(=O)N/N=C/c2cc([N+](=O)[O-])ccc2N2CCCCC2)cc1,7,2,5,4,-3,.,.,
C#CCOCCOCCOCCNc1nc(N2CCN(C(=O)CCCCCCCCCCNC(=O)Cn3cc(CCCCCN)nn3)CC2)nc(N2CCN(C(=O)CCCCCCCCCCNC(=O)[C@H]([C@@H](C)CC)n3cc(CCCCCN)nn3)CC2)n1,-4,62*,31*,3,-4,23,57*,
CC1(C)C[C@@H]1C(=O)N/C(=C\CCCCSC[C@H](N)C(=O)O)C(=O)O,-2,-3,0,-2,0,.,.,
O=C(COC(=O)/C=C/c1ccc(OC(F)F)cc1)NC1CCCCCC1,.,5,.,.,.,.,.,
O=C(c1ccc(Cl)cc1)N1CCC(O)(CSc2ccc(Cl)cc2)CC1,-4,-8,33*,2,-1,29*,.,
COc1ccc(C)cc1Nc1n[n+](-c2ccccc2)c(-c2ccc(N(C)C)cc2)s1,0,61*,5,3,3,.,69*,
CC(CCc1ccccc1)NC(=O)COC(=O)c1cccnc1Cl (centres undefined),.,-2,.,.,.,.,.,
O=C(O)C1Nc2c(O)cc(Cl)c([N+](=O)[O-])c2C2C=CCC12 (centres undefined),11,94*,35*,-14,79*,-2,22,
Cc1c(CN(C)C)c2c(n1C)C(=O)c1ccc(Br)cc1-2,9,16,-1,2,1,.,.,
O=C(CCOc1ccccc1)NNC(=O)c1ccccc1,.,19,.,.,.,.,.,
N#C/C(=C\c1ccc(N2CCOCC2)c([N+](=O)[O-])c1)c1nc2ccccc2[nH]1,15,45*,31*,12,11,53*,40,
Cc1ccc(C(=O)N2CCN(c3ccc(NC(=O)COc4ccccc4C)cc3)CC2)cc1,5,52*,29*,2,-2,27*,51*,
Cc1ccc(C2C=C(c3ccccc3OC(F)F)Nc3ncnn32)cc1 (centres undefined),0,1,-2,-6,-4,.,.,
CCOC(=O)c1ccc(-c2ccc3oc(-c4ccsc4)cc(=O)c3c2)cc1F,.,-9,.,.,.,.,.,
Cc1cc(Cl)ccc1NC(=O)CCC(=O)N/N=C/c1cc([N+](=O)[O-])ccc1O,4,2,1,-1,-1,.,.,
O=c1c(-c2ccccc2)c(-c2ccccc2)oc2cc(O)cc(O)c12,-4,8,-7,-5,8,.,.,
Cc1cc(N2CCOCC2)nc2ccc(NC(=O)CCC(=O)N3CCN(c4cccc(C(F)(F)F)c4)CC3)cc12,9,35,41*,2,4,51*,.,LYPLA2 ABPP=10
O=C(c1ccc(OC2CCN(CCc3ccccc3)CC2)cc1)N1CCCC(CCCO)C1 (centres undefined),0,26,65*,7,2,51*,.,LYPLA2 ABPP=12
SMILES,PME-1 inh,PREPL inh,LYPLA2 counter,LYPLA1 inh,Fam108B inh,LYPLA2 conf,PREPL confirm,others
CC(=O)c1ccc(N=Nc2ccc(N)cc2)cc1,-1,11,4,5,4,.,.,
COc1ccc(-n2c(C)cc(-c3csc(N)n3)c2C)cc1,-2,43*,1,1,6,.,28,
C#CCOCCOCCOCCNc1nc(N2CCN(C(=O)CCCCCCCCCCNC(=O)[C@H]([C@@H](C)CC)n3cc(CCCCCN)nn3)CC2)nc(N2CCN(C(=O)CCCCCCCCCCNC(=O)[C@@H]([C@H](C)O)n3cc(C)nn3)CC2)n1,-7,46*,29*,0,-2,29*,33,
COc1ccc(NCc2nc3ccccc3n2CCOc2ccccc2)cc1,15,40,4,-3,4,.,.,
COc1ccc(-n2nnnc2CNC(=O)C(=O)c2c(C)[nH]c3ccccc23)cc1,1,-7,8,-2,-1,.,.,
O=C1COc2ccc(C(=O)COC(=O)c3ccc(Cl)cc3[N+](=O)[O-])cc2N1,3,18,27*,3,4,33*,.,
COc1cccc(C2C3=C(CCCC3=O)Nc3[nH]n(-c4ccccc4)c(=O)c32)c1 (centres undefined),-2,-1,-5,-1,-2,.,.,
Cc1cccc(-n2c(O)c(C=Nc3ccccc3-c3n[nH]c(=S)[nH]c3=O)c3ccccc3c2=O)n1,-2,15,3,1,7,.,.,
CC(C)CCN1C(=O)c2ccc(C(=O)NCc3ccco3)cc2C1=O,3,-7,28*,7,3,21,.,
Cc1ccc(-c2noc(CCC(=O)N3CCN(c4cccc(C(F)(F)F)c4)CC3)n2)cc1,-4,-17,42*,0,3,38*,.,
O=C(CCn1c(=O)oc2cc(Cl)ccc21)Nc1ccc(N2CCOCC2)cc1,2,49*,5,2,2,.,49*,
